High-throughput results from PubChem.
The list is not random: actives were taken first. Their share in the collection is about 5.4%.
RORgamma inh = ROR gamma (mouse) transcription inhibition; 5.4% of 310,000 active; P51450; Drosophila S2 Gal4-RORgamma UAS-luciferase reporter, 20 h; Potency, µM (top dose mostly 53.6 µM), inactives show at the highest dose activity change, negative = inhibition, actives largely listed as inhibitors; note: potency is the fitted concentration of half-maximal effect; % is set by controls: 0 for no effect and ±100 for the full control effect; nearly all actives have a fitted effect of over 60% in size
Target sequence (P51450 whole entry, looked up, the tested form may be a part): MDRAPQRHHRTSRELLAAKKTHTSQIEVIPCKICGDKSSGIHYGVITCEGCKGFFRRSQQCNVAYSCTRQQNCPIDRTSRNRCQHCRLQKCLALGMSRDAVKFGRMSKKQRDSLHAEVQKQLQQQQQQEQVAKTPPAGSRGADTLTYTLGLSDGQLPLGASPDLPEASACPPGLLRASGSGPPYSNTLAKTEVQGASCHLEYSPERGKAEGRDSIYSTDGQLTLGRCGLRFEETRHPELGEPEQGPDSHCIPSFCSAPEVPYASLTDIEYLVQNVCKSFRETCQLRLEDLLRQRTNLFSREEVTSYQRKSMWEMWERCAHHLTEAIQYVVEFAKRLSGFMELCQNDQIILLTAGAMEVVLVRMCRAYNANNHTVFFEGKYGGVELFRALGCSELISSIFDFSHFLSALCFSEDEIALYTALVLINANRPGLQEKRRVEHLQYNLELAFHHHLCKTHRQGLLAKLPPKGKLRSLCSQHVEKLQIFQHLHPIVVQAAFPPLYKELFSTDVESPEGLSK
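Luciferase reporter read in Schneider cells carrying Gal4-RORγ (mouse) and UAS-Photinus luciferase; cells given compound 1 h before 700 uM copper sulfate induction, then incubated 20 h at ambient temperature.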
CtBP-E1A blk = CtBP/E1A binding inhibition; AlphaScreen GST-E1A/His-CtBP binding, 1536-well; stronger effect = lower value; activity change, % (test concentration not listed); 0.49% of 340,000 active; in the data active = activity change below about -65%; inconclusive = mostly about -30% to -63%; note: % is set by controls: 0 for no effect and ±100 for the full control effect
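GST-E1A and His-tagged CtBP (125 nM each as 5X stock) were preincubated with pin-transferred compound for 2 h at 37 °C in the dark, then glutathione donor and nickel acceptor beads were added for 1 h before AlphaScreen reading.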
p53 reactivator = mutant p53 re-activation in reporter cells. H1299 p53-A138V BP100-luciferase reporter, luminescence, 24 h. AID 504706. Potency, µM (series often up to 92.2 µM), for the others: at the highest dose activity change, positive = activation, most hits filed as activators. 0.063% of 320,000 active; note: potency is the fitted concentration of half-maximal effect; % of control where 0% means no effect; nearly all actives have a fitted effect of over 45% in size
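p53-null H1299 cells stably carrying temperature-sensitive p53-A138V and a BP100-luciferase reporter were pinned with compounds (4-point, 1:5 series) and held 24 hrs at 37 deg C. Luminescence was read 10 min after detection reagent.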
Gal4-VP16 FLuc = Gal4-VP16 reporter inhibition counter-screen; Drosophila S2 Gal4-VP16 UAS-luciferase, luminescence, 20 h; Potency, µM (highest dose often 53.6 µM), without a hit: at the top dose activity, negative = inhibition, most hits filed as inhibitors; 3.5% of 310,000 active; AID 2546;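 note: Gal4-VP16 expression switched on by copper sulfate through the metallothionein promoter; potency is the fitted concentration of half-maximal effect; % is set by controls: 0 for no effect and ±100 for the full control effect; nearly all actives have a fitted effect of over 50% in size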
Six1-Eya2 inh = blocks human Six1 binding to Eya2; Q15475+O00167; AlphaScreen GST-Six1/His-Eya2 binding, biochemical; stronger effect = lower value; activity change, % (no concentration beside the values); 0.56% of 360,000 active; AID 651725; in the data active = activity change below about -65%; inconclusive = mostly about -30% to -63%; note: % is set by controls: 0 for no effect and ±100 for the full control effect
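AlphaScreen luminescence read after one hour at 37 °C in darkness. Pin-transferred compounds met GST-Six1 and His-Eya2 protein (5X stock 250 nM/500 nM) plus glutathione donor and Ni-chelate acceptor beads (5X, 50 ug/mL).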
Numbers without * were called inactive; u = inconclusive; x = not tested or not shown; [ ] = another dose, or the depositor's remark. Unless noted, calls come from the whole dose curve; as a rule, active = well fitted curve in the direction sought with a large enough effect; inconclusive = small, poorly fitted or top-dose-only effect, or another doubt; inactive = no such curve, though single readings can be large; an effect the other way counts as inactive or inconclusive.

SMILES	RORgamma inh	CtBP-E1A blk	p53 reactivator	Gal4-VP16 FLuc	Six1-Eya2 inh
Cc1ccc(-n2c(=S)[nH]c3sc4c(c3c2=O)CCc2ccccc2-4)cc1	0.447µM*	x	-6.2%	0.631µM*	11.7
Cn1cccc([N+](=O)[O-])c1=O	x	0.0	x	x	20.8
Oc1ccccc1C=NCCN1CCN(CCN=Cc2ccccc2O)C1c1ccccc1O (configuration not stated)	x	-98.5*	x	x	-85.8*
Cc1ccccc1OCC(=O)N/N=C1\CC(=O)CC(C)(C)C1	-19.5%	-11.3	-6.5%	7.6%	-3.2
COc1ccc(-n2c(SCC(N)=O)nc3nc4c(cc3c2=O)COC(C)(C)C4)cc1	14.1%	10.1	-6.9%	1.9%	-1.6
O=C(O)c1ccc(N2C(=O)CC(SC(=Nc3ccccc3)Nc3ccccc3)C2=O)cc1 (configuration not stated)	5.0%	-0.6	2.5%	0.0%	7.1
Cc1ccc(-n2c(=O)[nH]c3c(oc4ccccc43)c2=O)cc1	5.2%	10.5	12.0%	-2.7%	6.8
NC1(C(=O)O)CSSC1	x	-0.2	x	x	-88.0*
O=C(Nc1ccon1)C(Sc1ccccc1)c1ccccc1 (configuration not stated)	u	1.8	-2.0%	10.4%	2.4
CCCCN(C(=O)c1ccc(OC)c([N+](=O)[O-])c1)c1c(N)n(CCC)c(=O)[nH]c1=O	-5.4%	0.9	4.0%	1.5%	12.3
Cc1ccc(-c2cc(C(=O)NC3=NCCS3)c3cc(Br)ccc3n2)o1	7.94µM*	x	4.4%	14.1µM*	x
Cc1oc(=O)c(NC(=O)c2cccc(Cl)c2)cc1C(=O)c1ccccc1	4.47µM*	3.0	-7.6%	5.01µM*	-4.8
COc1ccccc1-c1cn[nH]c1-c1ccc(OCc2ccc(F)cc2)cc1O	7.94µM*	-1.6	-13.4%	u	-5.9
O=C(Nc1ccc2c(c1)OCO2)C1CC(c2ccccc2O)=NO1 (configuration not stated)	1.58µM*	1.1	9.0%	u	2.2
COc1ccc(C2=NN(C(N)=S)C(c3ccco3)C2)cc1 (configuration not stated)	10µM*	-3.6	1.6%	u	-10.0
CCOc1ccc(CCNC(=O)CCc2nnc3ccc(N4CCCCC4)nn23)cc1OCC	-6.4%	0.5	x	-2.9%	-1.9
CC1(C)C(=O)NC2=C1C(=O)C(=O)c1ccccc12	1.41µM*	x	x	2.82µM*	x
CCCC[C@H](NC(=O)[C@H](CO)NC(=O)[C@H](Cc1ccc(O)cc1)NC(=O)[C@H](CO)NC(C)=O)C(=O)N[C@@H](CCC(=O)O)C(=O)N[C@@H](Cc1cnc[nH]1)C(=O)N[C@H](Cc1ccccc1)C(=O)N[C@@H](CCCNC(=N)N)C(=O)N[C@@H](Cc1c[nH]c2ccccc12)C(=O)NCC(=O)N[C@@H](CCCCN)C(=O)N1CCC[C@H]1C(=O)N[C@H](C(N)=O)C(C)C	-15.1%	x	x	-5.5%	x
O=[N+]([O-])c1ccccc1-c1cc(-c2cc(Cl)ccc2O)n[nH]1	15.8µM*	-10.9	21.9%	u	-5.8
O=C(O)c1ccc(N/N=C/c2ccc(-c3ccccc3Cl)o2)cc1	u	3.9	14.0%	u	7.7
CCC1CCCCN1C(=S)NC(=O)c1cc(S(=O)(=O)N2CCOCC2)ccc1C (configuration not stated)	2.24µM*	1.0	-2.6%	3.98µM*	-1.8
CC(C)C(=O)NNC(=O)CN1CCN(c2nc(-c3ccccc3)cs2)CC1	3.3%	-6.4	4.9%	-0.2%	-4.6
COC(=O)c1ccc(-n2c(CCC(=O)O)ccc2-c2ccccc2)cc1	-11.4%	-11.0	-1.2%	-1.0%	-7.8
CSc1ccc(CN2CCC(C)(Oc3ccccc3F)C2)cc1 (configuration not stated)	x	-16.5	x	x	-19.3
Nc1nc(-c2ccco2)nn1S(=O)(=O)c1ccc(Cl)cc1	16.3%	22.7	2.7%	-3.2%	-1.8
SMILES	RORgamma inh	CtBP-E1A blk	p53 reactivator	Gal4-VP16 FLuc	Six1-Eya2 inh
CC(=O)c1ccc(NC(=S)NC(=O)/C=C/c2ccco2)cc1	9.6%[1.91 µM]	x	x	u	12.7
CC(C)C(=O)NC(=S)/C=C1/N(C)c2ccccc2C1(C)C	3.55µM*	-11.5	8.1%	3.98µM*	u
Cc1cc(C)nc(N/N=C/c2cccc(Cl)c2)n1	11.2µM*	x	7.2%	5.8%	6.7
Fc1ccc(/C=N/NC(=S)Nc2ccc(Cl)cc2)cc1F	0.708µM*	0.0	13.8%	1.41µM*	0.4
CC(C)c1cc(Cn2c3ccccc3c(=O)n2C(C)Cn2cc(CCCC#N)nn2)on1 (configuration not stated)	x	7.5	x	x	2.4
CC(=O)c1ccc(C(=O)Nc2nnc(-c3ccc(Cl)cc3)o2)cc1	-34.8%	u	8.8%	2.51µM*	-17.9
O=C(Cn1nc2ccccc2n1)N/N=C/c1cc(Cl)cc([N+](=O)[O-])c1O	1.78µM*	u	-1.0%	14.1µM*	u
NC(=S)N/N=C/c1ccc2cccc(OCc3ccccc3)c2n1	7.08µM*	-22.8	-3.9%	u	-6.0
Oc1oc(-c2cccc3ccccc23)nc1/C=N/c1nccs1	8.91µM*	1.5	14.7%	12.6µM*	1.7
Cc1cc(C)c(C(=O)c2ccccc2C(=O)O)c(C)c1	x	u	x	x	7.6
COC(=O)c1c(C)[nH]c(C(=O)COC(=O)CCNS(=O)(=O)c2cccc(C(F)(F)F)c2)c1C	x	-18.8	6.1%	x	0.1
Cc1ccsc1/C=C/c1ccc2ccccc2n1	10µM*	67.8	12.9%	u	54.4
Brc1ccc(-c2csc(N/N=C/c3ccco3)n2)cc1	-26.7%	-3.7	6.6%	3.6%	-17.8
Cc1ccc(C2=C(O)C(=O)C(c3ccc(C)cc3)=C(O)C2=O)cc1	x	0.8	x	x	-4.0
Cn1nc(C(=O)OCC(=O)Nc2cccc(S(=O)(=O)N3CCCC3)c2)c2ccccc2c1=O	u	x	-0.9%	-20.9%	-5.9
CCn1c2ccccc2c2cc(NC(=O)CSc3nnc(-c4ccc(OC)c(OC)c4)n3N)ccc21	u	-6.0	-2.2%	-7.1%	1.2
Cc1cc(C2(c3cc(C)c(O)cc3C)OS(=O)(=O)c3ccccc32)c(C)cc1O	-4.0%	x	x	-11.9%	x
Cc1nc(NCc2ccccc2)c2nc(-c3ccccc3)n(C(C)CN(C)C)c2n1 (configuration not stated)	11.2µM*	x	x	17.9%	x
Cc1cc(C2=NNC(=NC3CC3)SC2)c(C)n1-c1ccccc1F	1.12µM*	1.3	-7.4%	0.708µM*	-11.4
Cc1cccc(NC(=S)NC(=O)CCc2ccccc2)c1C	2.51µM*	9.5	21.3%	u	-1.6
Cc1cc(-c2ccc(C(C)C)c(S(=O)(=O)N3CCC(C)CC3)c2)on1	1.1%	x	-1.5%	3.9%	3.3
CC1(C)Cc2c(sc3nc(-c4cccs4)n(N)c(=O)c23)CO1	u	-3.5	22.1%	15.8µM*	-3.4
O=C(Nc1ccc2c(c1)OCO2)C(=O)c1c[nH]c2ccccc12	-17.3%	x	20.7%	-1.5%	-4.2
COc1ccc(CCNC(=O)CSc2cccc3cccnc23)cc1OC	1µM*	u	-4.8%	-0.2%	u
S=c1[nH]nc(-c2ccc(Cl)cc2)n1-c1ccc2c(c1)OCCO2	3.16µM*	-5.9	5.4%	7.08µM*	1.3
COc1cccc([C@@H]2Oc3ccc(OC)cc3C(=O)[C@H]2OC(=O)Nc2ccc(OC(F)F)cc2)c1	1.4%	x	x	-6.1%	x
COc1ccc(C2/C=C\CN(C(=O)C3CC3)C(Cc3ccccc3)C(=O)N2Cc2ccc(F)cc2)cc1 (configuration not stated)	10µM*	x	x	u	x
